In experiment [1] the target is Bile acid receptor (Homo sapiens) (UniProt Q96RI1). In words: OT_FXR_FXRSRC1_1440: Odyssey Thera (OT) 24-hour HEK293T Protein-Complementation Assay for Farnesoid X receptor/SRC-1 Co-activator (AID 2283384). The essentials:
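Fluorescence readout, 24 h post-dose, HEK293T; FXR and SRC-1 fused to complementary reporter fragments, association reconstitutes signal. Positive-direction fit vs DMSO baseline.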

Experiment [2] addresses Retinoic acid receptor RXR-alpha (Homo sapiens) (UniProt P19793). Put plainly: OT_NURR1_NURR1RXRa_0480: Odyssey Thera (OT) 8-hour HEK293T Protein Complementation Assay for Nurr1/retinoid X receptor (RXR) (AID 2283385). The essentials:
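Read-out: fluorescence from protein-fragment complementation between Nurr1 and RXRα in human HEK293T cells, 8 h after dosing. DMSO served as negative control; increased signal counted as activity.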

A short description of experiment [3]: CEETOX_H295R_11DCORT: CeeTox H295R High-throughput Steroidogenesis Assay for 11-Deoxycortisol (11DCORT) (AID 2283432; active = hit-call score of the fitted dose curve at least 0.9, where 1 is the maximum; inactive = score below 0.9;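 as to AC50: 11-deoxycortisol secreted into the medium measured by LC-MS/MS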). The conditions noted are these: actives raise or lower the signal. An outline of the steps:
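Adrenal carcinoma line H295R, run per OECD 456 with minor changes, was forskolin-stimulated (10 uM, 48 h) before a 48 h chemical exposure at 0.1% DMSO. Secreted 11-deoxycortisol was quantified by HPLC-MS/MS.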

Experiment [4] in a line: CEETOX_H295R_OHPREG: CeeTox H295R High-throughput Steroidogenesis Assay for OH-Pregnenolone (OHPREG) (AID 2283434; active = hit-call score of the fitted dose curve at least 0.9, where 1 is the maximum; inactive = score below 0.9). The conditions noted are these: actives raise or lower the signal. An outline of the steps: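 H295R, 10 uM forskolin pre-stim 48 h; test chemical 48 h, 0.1% DMSO final. MTBE extraction, reverse-phase C18 HPLC-ESI+ MS/MS of medium. Gain/loss vs DMSO; viability by MTT in same wells.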

Experiment [5] can be described thus: CEETOX_H295R_OHPROG: CeeTox H295R High-throughput Steroidogenesis Assay for OH-Progesterone (OHPROG) (AID 2283435; active = hit-call score of the fitted dose curve at least 0.9, where 1 is the maximum; inactive = score below 0.9). The conditions noted are these: actives raise or lower the signal. The essentials: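 HPLC-MS/MS quantification of 17alpha-hydroxyprogesterone secreted by H295R cells after 48 h chemical exposure, following 48 h 10 uM forskolin prestimulation. Gain or loss of signal fitted relative to DMSO. Viability checked by MTT in the same wells.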

Experiment [6] can be described thus: CEETOX_H295R_CORTIC: CeeTox H295R High-throughput Steroidogenesis Assay for Corticosterone (CORTIC) (AID 2283437; active = hit-call score of the fitted dose curve at least 0.9, where 1 is the maximum; inactive = score below 0.9;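 also: corticosterone secreted into medium quantified by mass spectrometry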). The conditions noted are these: actives raise or lower the signal. An outline of the steps: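 48 h forskolin (10 uM) prestim, then 48 h chemical exposure, final DMSO 0.1%. Readout: corticosterone in medium by LC-MS/MS after MTBE extraction. Gain/loss fit vs DMSO; MTT viability in same wells.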

The nature of experiment [7]: CEETOX_H295R_CORTISOL: CeeTox H295R High-throughput Steroidogenesis Assay for Cortisol (AID 2283438; active = hit-call score of the fitted dose curve at least 0.9, where 1 is the maximum; inactive = score below 0.9;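 also: cortisol secreted into medium quantified by LC-MS/MS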). The conditions noted are these: actives raise or lower the signal. The essentials: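 Read-out: cortisol in culture medium by reverse-phase C18 HPLC with ESI-positive tandem MS, after MTBE liquid-liquid extraction. Cells: human adrenal H295R, forskolin-primed (10 uM, 48 h) before 48 h chemical exposure in 0.1% DMSO.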

Experiment [8] is described as follows: CEETOX_H295R_DOC: CeeTox H295R High-throughput Steroidogenesis Assay for DOC (AID 2283439; active = hit-call score of the fitted dose curve at least 0.9, where 1 is the maximum; inactive = score below 0.9). The conditions noted are these: actives raise or lower the signal. An outline of the steps:
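Human adrenocortical H295R cells, passages up to 10, received 10 uM forskolin for 48 h before chemical addition. After another 48 h exposure in 0.1% DMSO, secreted DOC was measured by LC-MS/MS, with gain or loss fitted against DMSO controls.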

The nature of experiment [9]: CEETOX_H295R_PROG: CeeTox H295R High-throughput Steroidogenesis Assay for Progesterone (PROG) (AID 2283442; active = hit-call score of the fitted dose curve at least 0.9, where 1 is the maximum; inactive = score below 0.9). The conditions noted are these: actives raise or lower the signal. The essentials:
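H295R adrenal cells prestimulated 48 h with 10 uM forskolin, then exposed 48 h to test chemical in 0.1% DMSO. Progesterone in medium quantified by HPLC-MS/MS after MTBE extraction; viability checked by MTT in same wells.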

Read-out in experiment [10]: Tumor necrosis factor receptor superfamily member 6 (Homo sapiens) (UniProt P25445)
Put plainly: LTEA_HepaRG_FAS: Life Technologies and Expression Analysis (LTEA) Assay for Fas cell surface death receptor (FAS) using HepaRG (AID 2283447; active = hit-call score of the fitted dose curve at least 0.9, where 1 is the maximum; inactive = score below 0.9). The conditions noted are these: mRNA level, 48 h; actives raise or lower the signal. An outline of the steps: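 Differentiated HepaRG cells in serum-free induction medium were exposed 48 h to 8 half-log concentrations up to 100 uM in 0.5% DMSO, in duplicate. FAS mRNA was measured by qRT-PCR normalised to ACTB, GAPDH and POLR2A; bidirectional fit versus DMSO.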

Read-out in experiment [11]: Fatty acid synthase (Homo sapiens) (UniProt P49327)
In words: LTEA_HepaRG_FASN: Life Technologies and Expression Analysis (LTEA) Assay for Fatty Acid Synthase (FASN) using HepaRG (AID 2283448; active = hit-call score of the fitted dose curve at least 0.9, where 1 is the maximum; inactive = score below 0.9). The conditions noted are these: mRNA level, 48 h; actives raise or lower the signal. The essentials:
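HepaRG, 48 h exposure, 8-pt half-log series top 100 uM, 0.5% DMSO vehicle, duplicates. Readout: FASN transcript by Fluidigm qRT-PCR; housekeeping-normalized; bidirectional curve fit vs DMSO baseline.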

The target of experiment [12] is Retinoic acid receptor RXR-alpha (Homo sapiens) (UniProt P19793). In words: OT_NURR1_NURR1RXRa_1440: Odyssey Thera (OT) 24-hour HEK293T Protein Complementation Assay for Nurr1/retinoid X receptor (RXR) (AID 2283386). An outline of the steps:
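Fluorescence PCA read-out; HEK293T; 24 h post-dose; bait/prey fused to reporter fragments; gain-of-signal fit vs DMSO negative control.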

The target of experiment [13] is Peroxisome proliferator-activated receptor gamma (Homo sapiens) (UniProt P37231). Put plainly: OT_PPARg_PPARgSRC1_0480: Odyssey Thera (OT) 8-hour Protein-Complementation Assay for Peroxisome Proliferator-activated Receptor Gamma / SRC-1 Co-activator (AID 2283387). The essentials:
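Protein-fragment complementation in HEK293T: Venus YFP halves (residues 1-158, 159-239, mutated to IFP1/IFP2) fused to PPARg/SRC-1. 8 h exposure; N/C ratio at 488 nm; DMSO negative control.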

Experiment [14] shares this target. Put plainly: OT_PPARg_PPARgSRC1_1440: Odyssey Thera (OT) 24-hour Protein-Complementation Assay for Peroxisome Proliferator-activated Receptor Gamma/ SRC-1 Co-activator (AID 2283388). An outline of the steps:
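HEK293T transiently transfected with PPARg/SRC-1 split-Venus YFP fusions 48 h before dosing, then treated 24 h at 37C. Fixed cells imaged; nuclear/cytoplasmic 488 nm fluorescence ratio, gain of signal versus DMSO.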

Experiment [15] deals with Estrogen receptor (Homo sapiens) (UniProt P03372). In words: OT_ERa_GFPERaERE_0480: Odyssey Thera (OT) 8-hour HeLa Transcription Induction Assay for Estrogen Receptor (AID 2283381; active = hit-call score of the fitted dose curve at least 0.9, where 1 is the maximum; inactive = score below 0.9). An outline of the steps: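 GFP-ERE reporter, HeLa, 8 h exposure. Readout: fluorescence microscopy, high-content image analysis. Fit direction positive vs DMSO negative control.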
The target is the same in experiment [16]. Put plainly: OT_ERa_GFPERaERE_0120: Odyssey Thera (OT) 2-hour HeLa Transcription Induction Assay for Estrogen Receptor (AID 2283382). An outline of the steps: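 Fluorescence microscopy read-out: inducible fluorescent protein reporter in HeLa cells, imaged 2 h post-dose. Signal increase over DMSO negative control fitted as single primary endpoint via high content image analysis.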

A short description of experiment [17]: CEETOX_H295R_ESTRADIOL: CeeTox H295R High-throughput Steroidogenesis Assay for Estradiol (AID 2283440; active = hit-call score of the fitted dose curve at least 0.9, where 1 is the maximum; inactive = score below 0.9;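 also: estradiol secreted into medium quantified by LC-MS/MS after dansyl derivatisation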). The conditions noted are these: actives raise or lower the signal. An outline of the steps:
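H295R cells pre-stimulated 48 h with 10 uM forskolin, then exposed 48 h to chemical in 0.1% DMSO. Medium estradiol quantified by MTBE extraction, dansyl derivatisation and HPLC-MS/MS; bidirectional fit versus DMSO; MTT viability required >/=70%.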

Experiment [18] in a line: CEETOX_H295R_ESTRONE: CeeTox H295R High-throughput Steroidogenesis Assay for Estrone (AID 2283441; active = hit-call score of the fitted dose curve at least 0.9, where 1 is the maximum; inactive = score below 0.9;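 also: estrone secreted into medium measured by LC-MS/MS after dansyl derivatization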). The conditions noted are these: actives raise or lower the signal. The essentials:
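Forskolin-stimulated H295R cells are treated 48 h with chemical, and estrone in the medium is measured by LC-MS/MS. Activity is fitted in both directions relative to DMSO controls, with chemicals diluted until MTT viability reaches at least 70%.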

Each structure is given as a SMILES string. Records with an inconclusive call do not appear. Calls of active or inactive are those of the source. The calls were made as follows, unless noted: active = hit-call score of the fitted dose curve at least 0.9, where 1 is the maximum; inconclusive = response in the unintended direction; inactive = score below 0.9.

The term AC50 denotes the concentration giving half of the maximal activity seen.

Peroxisome proliferator-activated receptor gamma (Homo sapiens), sequence (P37231 whole entry, looked up, the tested form may be a part): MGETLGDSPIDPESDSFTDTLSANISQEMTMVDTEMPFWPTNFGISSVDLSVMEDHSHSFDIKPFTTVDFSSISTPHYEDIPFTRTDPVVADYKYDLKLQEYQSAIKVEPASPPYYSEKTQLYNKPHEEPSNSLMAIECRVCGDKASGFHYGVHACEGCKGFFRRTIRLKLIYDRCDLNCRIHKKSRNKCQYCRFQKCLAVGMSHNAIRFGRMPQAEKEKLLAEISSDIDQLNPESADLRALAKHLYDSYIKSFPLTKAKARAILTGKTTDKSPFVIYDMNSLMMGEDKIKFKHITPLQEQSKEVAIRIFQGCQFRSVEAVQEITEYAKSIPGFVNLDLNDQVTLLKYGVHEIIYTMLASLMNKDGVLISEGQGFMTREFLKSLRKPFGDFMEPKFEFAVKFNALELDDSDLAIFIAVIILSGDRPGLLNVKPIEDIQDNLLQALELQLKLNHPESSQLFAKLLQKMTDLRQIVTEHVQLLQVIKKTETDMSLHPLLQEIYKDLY
Estrogen receptor (Homo sapiens), sequence (P03372 whole entry, looked up): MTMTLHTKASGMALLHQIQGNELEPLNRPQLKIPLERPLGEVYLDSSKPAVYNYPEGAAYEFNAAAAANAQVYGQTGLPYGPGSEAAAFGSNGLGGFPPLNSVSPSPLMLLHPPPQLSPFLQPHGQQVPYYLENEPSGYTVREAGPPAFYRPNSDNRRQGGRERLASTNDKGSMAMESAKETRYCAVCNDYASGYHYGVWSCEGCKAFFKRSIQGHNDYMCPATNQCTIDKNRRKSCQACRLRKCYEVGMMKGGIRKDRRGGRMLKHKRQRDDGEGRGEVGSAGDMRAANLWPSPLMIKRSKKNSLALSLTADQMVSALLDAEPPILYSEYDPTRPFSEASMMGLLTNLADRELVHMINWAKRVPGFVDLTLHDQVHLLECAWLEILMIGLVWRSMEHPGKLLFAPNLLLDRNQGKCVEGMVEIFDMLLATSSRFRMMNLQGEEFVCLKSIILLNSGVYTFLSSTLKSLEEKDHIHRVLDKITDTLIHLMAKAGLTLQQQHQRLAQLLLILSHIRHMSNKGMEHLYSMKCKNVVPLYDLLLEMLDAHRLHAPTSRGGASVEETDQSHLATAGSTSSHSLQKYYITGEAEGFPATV
Retinoic acid receptor RXR-alpha (Homo sapiens), sequence (P19793 whole entry, looked up, the tested form may be a part): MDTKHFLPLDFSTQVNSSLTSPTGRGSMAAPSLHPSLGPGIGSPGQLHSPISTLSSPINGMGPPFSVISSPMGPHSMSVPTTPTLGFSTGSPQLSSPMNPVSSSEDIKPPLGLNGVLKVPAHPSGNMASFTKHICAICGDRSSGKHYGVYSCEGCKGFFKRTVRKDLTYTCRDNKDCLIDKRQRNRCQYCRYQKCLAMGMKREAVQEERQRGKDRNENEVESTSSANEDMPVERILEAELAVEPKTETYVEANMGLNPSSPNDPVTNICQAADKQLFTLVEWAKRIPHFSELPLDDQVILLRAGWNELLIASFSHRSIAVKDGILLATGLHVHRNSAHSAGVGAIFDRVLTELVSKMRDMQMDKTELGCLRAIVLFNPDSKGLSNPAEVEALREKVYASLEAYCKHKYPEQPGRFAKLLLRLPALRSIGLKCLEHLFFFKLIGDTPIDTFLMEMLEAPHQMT
Bile acid receptor (Homo sapiens), sequence (Q96RI1 whole entry, looked up, the tested form may be a part): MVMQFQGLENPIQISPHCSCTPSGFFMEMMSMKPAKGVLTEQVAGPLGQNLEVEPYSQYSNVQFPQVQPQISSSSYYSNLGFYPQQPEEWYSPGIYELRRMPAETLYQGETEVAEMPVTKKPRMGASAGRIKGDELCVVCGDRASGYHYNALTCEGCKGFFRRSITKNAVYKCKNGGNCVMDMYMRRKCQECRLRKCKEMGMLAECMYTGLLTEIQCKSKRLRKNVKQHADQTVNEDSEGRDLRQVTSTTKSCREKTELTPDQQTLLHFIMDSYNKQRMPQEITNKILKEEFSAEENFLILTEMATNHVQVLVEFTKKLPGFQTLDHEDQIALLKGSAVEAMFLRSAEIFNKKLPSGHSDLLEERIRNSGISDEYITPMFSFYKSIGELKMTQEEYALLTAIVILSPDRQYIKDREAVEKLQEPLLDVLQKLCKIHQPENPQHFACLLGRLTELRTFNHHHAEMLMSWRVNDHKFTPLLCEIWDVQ
Fatty acid synthase (Homo sapiens), sequence (P49327 whole entry, looked up): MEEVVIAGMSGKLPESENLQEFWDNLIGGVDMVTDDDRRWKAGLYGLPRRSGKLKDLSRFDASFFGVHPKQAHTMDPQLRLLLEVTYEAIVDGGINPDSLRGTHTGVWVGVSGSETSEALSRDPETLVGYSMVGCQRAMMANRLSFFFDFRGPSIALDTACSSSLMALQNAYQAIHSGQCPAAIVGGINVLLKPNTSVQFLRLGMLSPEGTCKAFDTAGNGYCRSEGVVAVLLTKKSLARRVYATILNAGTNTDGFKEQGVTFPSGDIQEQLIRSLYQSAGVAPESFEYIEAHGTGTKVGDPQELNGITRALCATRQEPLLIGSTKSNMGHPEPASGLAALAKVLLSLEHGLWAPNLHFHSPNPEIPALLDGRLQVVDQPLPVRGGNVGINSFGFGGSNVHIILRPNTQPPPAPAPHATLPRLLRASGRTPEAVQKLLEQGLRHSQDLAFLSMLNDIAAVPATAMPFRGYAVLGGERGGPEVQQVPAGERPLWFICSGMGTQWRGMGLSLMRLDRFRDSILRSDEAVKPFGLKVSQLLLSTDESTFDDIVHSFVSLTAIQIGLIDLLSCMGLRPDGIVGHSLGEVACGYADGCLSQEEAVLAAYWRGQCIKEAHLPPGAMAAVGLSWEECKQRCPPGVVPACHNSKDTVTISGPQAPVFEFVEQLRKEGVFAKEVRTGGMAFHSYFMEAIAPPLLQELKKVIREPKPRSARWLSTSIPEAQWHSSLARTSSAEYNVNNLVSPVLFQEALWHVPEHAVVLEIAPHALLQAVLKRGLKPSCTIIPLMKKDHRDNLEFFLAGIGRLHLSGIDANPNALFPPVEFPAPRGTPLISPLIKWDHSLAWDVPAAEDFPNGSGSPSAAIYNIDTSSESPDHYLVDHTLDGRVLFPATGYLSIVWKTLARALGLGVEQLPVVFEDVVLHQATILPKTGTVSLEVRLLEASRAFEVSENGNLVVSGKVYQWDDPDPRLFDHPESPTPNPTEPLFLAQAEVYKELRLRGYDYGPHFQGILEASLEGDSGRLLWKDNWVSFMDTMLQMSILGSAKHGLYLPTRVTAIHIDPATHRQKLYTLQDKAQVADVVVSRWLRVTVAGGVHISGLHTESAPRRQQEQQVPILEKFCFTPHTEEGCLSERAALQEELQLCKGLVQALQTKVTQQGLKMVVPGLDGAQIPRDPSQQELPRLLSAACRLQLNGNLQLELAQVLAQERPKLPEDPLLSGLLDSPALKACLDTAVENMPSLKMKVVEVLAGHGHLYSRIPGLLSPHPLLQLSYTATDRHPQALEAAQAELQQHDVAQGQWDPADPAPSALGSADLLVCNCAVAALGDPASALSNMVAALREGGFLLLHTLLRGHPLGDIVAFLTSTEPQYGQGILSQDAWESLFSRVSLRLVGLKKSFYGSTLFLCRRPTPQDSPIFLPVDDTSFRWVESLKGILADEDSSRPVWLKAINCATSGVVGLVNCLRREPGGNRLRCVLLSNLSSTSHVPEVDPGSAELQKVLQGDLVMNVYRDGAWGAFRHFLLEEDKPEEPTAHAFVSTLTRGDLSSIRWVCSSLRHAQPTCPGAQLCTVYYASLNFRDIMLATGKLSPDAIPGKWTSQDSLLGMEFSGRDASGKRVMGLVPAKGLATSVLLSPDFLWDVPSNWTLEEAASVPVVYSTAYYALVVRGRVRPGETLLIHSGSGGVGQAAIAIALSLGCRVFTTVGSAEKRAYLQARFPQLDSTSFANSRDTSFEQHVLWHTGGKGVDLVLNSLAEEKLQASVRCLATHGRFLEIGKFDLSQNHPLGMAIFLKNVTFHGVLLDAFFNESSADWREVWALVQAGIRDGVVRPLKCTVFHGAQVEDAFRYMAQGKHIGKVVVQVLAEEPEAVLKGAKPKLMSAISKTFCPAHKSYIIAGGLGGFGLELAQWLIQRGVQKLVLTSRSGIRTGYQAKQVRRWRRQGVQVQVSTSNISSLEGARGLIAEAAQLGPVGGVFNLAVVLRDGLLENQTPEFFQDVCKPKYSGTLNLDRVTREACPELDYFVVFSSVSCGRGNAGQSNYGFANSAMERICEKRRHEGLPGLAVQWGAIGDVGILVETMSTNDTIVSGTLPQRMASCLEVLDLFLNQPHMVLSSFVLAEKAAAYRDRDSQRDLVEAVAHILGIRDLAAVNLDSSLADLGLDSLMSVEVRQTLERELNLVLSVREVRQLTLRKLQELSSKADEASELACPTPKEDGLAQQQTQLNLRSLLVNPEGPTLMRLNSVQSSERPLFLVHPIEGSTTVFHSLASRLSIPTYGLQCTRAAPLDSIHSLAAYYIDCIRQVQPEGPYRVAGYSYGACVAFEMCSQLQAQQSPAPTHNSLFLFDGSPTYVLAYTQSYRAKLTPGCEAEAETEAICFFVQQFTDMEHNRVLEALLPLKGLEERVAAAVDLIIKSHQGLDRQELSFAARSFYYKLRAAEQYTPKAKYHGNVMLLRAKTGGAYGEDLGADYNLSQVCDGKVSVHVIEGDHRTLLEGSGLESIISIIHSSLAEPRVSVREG

`O=C(O)c1ccc([N+](=O)[O-])cc1`: the call in experiment [1], in experiment [2], in [3], in experiment [4], in experiment [5] and in experiment [6] was inactive. Besides, the molecule was classed as inactive in experiment [7], in experiment [8], in experiment [9], in experiment [10] and in experiment [11].

Turning to `C[Si](O[Si](C)(C)C)O[Si](C)(C)C`, the molecule was classed as inactive in [2], in [12], in experiment [13] and in [14].

In the case of `CC1COc2ccccc2N1C(=O)C(Cl)Cl` (configuration not stated), the result in experiment [15], in [16], in [2], in [13], in [14] and in experiment [17] was inactive. Moreover, the call in experiment [18] and in experiment [9] was inactive. The AC50 in [3] is 25.2 µM (active); in [4], 3.66 µM (active); in experiment [6], 9.46 µM (active); in experiment [7], 32.3 µM (active); in experiment [8], 10.4 µM (active).

With `CCCCc1ccc(N)cc1`, the outcome in experiment [15], in experiment [16], in experiment [12], in experiment [13] and in [14] was inactive.

Consider `C=O`, for which the call in experiment [2], in experiment [12], in [13] and in experiment [14] was inactive.

Regarding `CCC(=O)/C=C/C1C(C)=CCCC1(C)C` (configuration not stated), the results for the half-maximal activity concentration (AC50) in [1] and in [2] were 82.5 µM (active) and 78.4 µM (active), respectively. Also, the molecule was called inactive in [12], in experiment [13] and in experiment [14].

For the molecule `O=C1NC(=O)c2ccccc21`, the molecule was classed as inactive in [1], in [2], in experiment [12], in experiment [13] and in experiment [14].

As for `CCCCCCCCCCCCCCCCCC(=O)OCC(CC)CCCC` (configuration not stated), the outcome in experiment [2], in [12], in [13] and in experiment [14] was inactive.

As for `CC(=O)OCCOC(C)=O`, the outcome in experiment [15], in [16], in experiment [12], in [13] and in experiment [14] was inactive.

With `CCCCOCCOCCOCCOCCO`, the result in experiment [15], in experiment [16], in experiment [2], in experiment [12], in experiment [13] and in [14] was inactive.

Consider `CCCCC(CC)COC(=O)/C=C\C(=O)OCC(CC)CCCC` (configuration not stated), for which the values for the AC50 in experiment [2] and in experiment [12] were 7.85 µM (active) and 50 µM (active), respectively. In addition, the molecule was called inactive in experiment [13] and in experiment [14].

For `COc1cc(C(C)(C)C)c(O)c(C(C)(C)C)c1`, the call in [1], in experiment [13] and in experiment [14] was inactive.

For the molecule `CC(C)=CCC[C@](C)(O)[C@@H]1CC=C(C)CC1`, the call in experiment [2], in experiment [12], in experiment [13] and in experiment [14] was inactive.

Consider `CCCCCCCCCCCCCCCC(=O)O`, for which the call in experiment [2], in experiment [12], in [13] and in experiment [14] was inactive.

As for `CCCCCCCCC`, the molecule was called inactive in experiment [15], in experiment [16], in [12], in experiment [13] and in experiment [14].

The record behind these values is PubChem BioAssay (EPA / NIEHS).
